JMJD2A Tudor inh: qHTS Assay for Inhibitors of JMJD2A-Tudor Domain; AlphaScreen JMJD2A-Tudor / H3K4me3 peptide binding; Potency, µM (top dose mostly 114 µM), for the others: top-dose activity change, negative = inhibition, most hits filed as inhibitors; 390,000 compounds, 4.4% hits; note: % is set by controls: 0 for no effect and ±100 for the full control effect; nearly all actives have a fitted effect of over 50% in size
Sfp inh: qHTS Assay for Inhibitors of Bacillus subtilis Sfp phosphopantetheinyl transferase (PPTase). Biochemical Sfp PPTase activity, qHTS. Potency, µM, for inactives: largest response in the series, negative = inhibition, actives largely listed as inhibitors. 310,000 compounds, 3.5% hits. AID 1490, 2009;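 note: the enzyme is Sfp with the accession as filed and its product quenches rhodamine fluorescence; 0% = enzyme reaction without inhibitor and -100% = no enzyme wells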
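Fluorescence-quenching assay: 15 nM Sfp-PPTase preincubated 15 min at room temperature with compound, then 5 uM rhodamine-CoA and 12.5 uM BHQ-2-labelled YbbR peptide added. Fluorescence (ex 525/em 598 nm) read at start and after 30 min; difference gives rate.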
L3MBTL1 block: qHTS Assay for the Inhibitors of L3MBTL1 | Lethal(3)malignant brain tumor-like protein 1 (Homo sapiens), Q9Y468 | AlphaScreen L3MBTL1–H3K9me1 peptide binding | Potency, µM (doses to about 57.1 µM), inactives show at the top dose activity, negative = inhibition, actives largely listed as inhibitors | 230,000 compounds, 0.66% hits; note: % is set by controls: 0 for no effect and ±100 for the full control effect; nearly all actives have a fitted effect of over 60% in size
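L3MBTL1 (50 nM) pre-complexed 30 min with biotinylated H3(1-15)K9me1 peptide (75 nM), then compounds added for 30 min at room temperature; AlphaScreen streptavidin donor/nickel chelate acceptor beads (10 ug/mL final) read after 30 min dark incubation.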
HP1b chromo inh: HTS for Inhibitors of HP1-beta Chromodomain Interactions with Methylated Histone Tails; Chromobox protein homolog 1 (Homo sapiens), P83916; AlphaScreen HP1-beta / biotin-H3K9me3 peptide binding; Potency, µM (top dose mostly 114 µM), for the others: at the top dose activity change, negative = inhibition, usual class: inhibitors; 390,000 compounds, 0.56% hits; note: nearly all actives have a fitted effect of over 70% in size
Target sequence (P83916 whole entry, looked up): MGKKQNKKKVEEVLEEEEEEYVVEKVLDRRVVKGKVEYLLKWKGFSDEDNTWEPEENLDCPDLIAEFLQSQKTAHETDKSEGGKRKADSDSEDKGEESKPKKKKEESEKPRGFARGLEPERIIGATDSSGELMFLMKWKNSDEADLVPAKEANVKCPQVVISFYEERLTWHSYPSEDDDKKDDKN
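HP1-beta protein (50 nM final) preincubated 30 min at room temperature with biotinylated H3(1-18)K9me3 peptide (50 nM) in PBS pH 7.4, 0.01% Tween-20, then compound added for 30 min. AlphaScreen streptavidin donor/nickel chelate acceptor beads (10 ug/mL final), 30 min dark, luminescence read.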
G9a block: qHTS Assay for Inhibitors of Histone Lysine Methyltransferase G9a; AID 504332, 2011; Histone-lysine N-methyltransferase EHMT2 (Homo sapiens), Q96KQ7; G9a H3K9 monomethylation, AlphaScreen, 2 h; 350,000 compounds, 8.8% hits; Potency, µM (doses to about 102 µM), inactives show top-dose activity, negative = inhibition, most hits filed as inhibitors; note: % is set by controls: 0 for no effect and ±100 for the full control effect; nearly all actives have a fitted effect of over 75% in size
Target sequence (Q96KQ7 913-1193 limits assumed): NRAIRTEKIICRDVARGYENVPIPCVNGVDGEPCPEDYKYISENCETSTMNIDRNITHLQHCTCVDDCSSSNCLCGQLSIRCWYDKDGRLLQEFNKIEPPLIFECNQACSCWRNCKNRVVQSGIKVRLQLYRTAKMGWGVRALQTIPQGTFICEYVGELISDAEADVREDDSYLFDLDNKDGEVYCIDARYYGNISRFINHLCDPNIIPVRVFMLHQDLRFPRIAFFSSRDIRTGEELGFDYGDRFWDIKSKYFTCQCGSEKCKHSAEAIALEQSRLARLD
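Quantitative HTS format: methyltransferase activity on a biotin-tagged H3K9 peptide is measured by AlphaScreen, using a rabbit anti-monomethyl-H3K9 antibody with streptavidin donor and anti-IgG acceptor beads. Final levels are 20 nM enzyme, 500 nM peptide, 20 uM SAM; 2 h RT.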
BAZ2B inh: qHTS Assay for Inhibitors of BAZ2B | AlphaScreen BAZ2B-H3K14Ac peptide displacement | Potency, µM (doses to about 114 µM), for inactives: at the top dose activity change, negative = inhibition, usual class: inhibitors | 360,000 compounds, 4.4% hits; note: % is set by controls: 0 for no effect and ±100 for the full control effect; nearly all actives have a fitted effect of over 60% in size
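BAZ2B 50 nM plus b-H3(5-23)K14Ac 50 nM, PBS pH 7.4/0.01% Tween-20, 30 min RT; compound added (max 110 uM), 30 min RT; streptavidin donor/Ni-chelate acceptor beads 10 ug/mL final, 20 min dark; AlphaScreen read.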
* marks the source's active call; other numbers are inactive results; u = inconclusive; x = not tested or not shown; [ ] = dose if it differs, or a comment. Most compounds without a hit are left out; they make up all but 12% or so of the library. Calls come from the whole dose curve; as a rule, active = well fitted curve in the direction sought with a large enough effect; inconclusive = small, poorly fitted or top-dose-only effect, or another doubt; inactive = no such curve, though single readings can be large; an effect the other way counts as inactive or inconclusive. Potency is the fitted concentration of half-maximal effect.

SMILES	JMJD2A Tudor inh	Sfp inh	L3MBTL1 block	HP1b chromo inh	G9a block	BAZ2B inh
Cc1cc(C)c(Cn2cnc3ccccc32)c(C)c1	-10%	6%	2%	37%	45µM*	-17%
COc1ccc(-c2ccc(C3C(C#N)=C(N)Oc4n[nH]c(C)c43)o2)cc1 (stereo unspecified)	u	-5%	-9%	-27%	u	50µM*
CCc1ccc(C2N3CC4(C)CN2CC(c2ccccc2)(C3)C4=O)cc1 (stereo unspecified)	-17%	x	x	45%	3%[59 µM]	-8%
O=C(O)c1ccc(N/N=C/c2ccc(F)c(F)c2)cc1	-35%	-12%	-5%	6%	4.5µM*	-30%
CCCN1C(=O)/C(=C/c2ccc(N3CCOCC3)cc2)NC1=S	-19%	7%	x	47%	-4%[59 µM]	-38%
CCN(C(=O)c1sc2nc3n(c(=O)c2c1C)CCCCC3)c1ccc(OC)cc1	79µM*	x	x	13%	5.6µM*	35µM*
Cc1ccc(CNC(=O)c2cc(-c3ccc(C)cc3)nc3n[nH]c(-c4cccc([N+](=O)[O-])c4)c23)cc1	2%	x	x	37%	-3%[59 µM]	5%
COC(=O)C1=C(C)NC(=S)NC1c1ccc(-c2cccc(Cl)c2)o1 (stereo unspecified)	3%	7.1µM*	-15%	50%	10µM*	u
CN(C)C1C(=O)C(C(N)=O)C(=O)C2(O)C(=O)C3C(=O)c4c(O)ccc(Cl)c4C(O)C3CC12 (stereo unspecified)	x	-9%	x	x	16µM*	x
Cn1cnc(S(=O)(=O)N2CCC(C(=O)Nc3ccc(Cl)c(C(F)(F)F)c3)CC2)c1	5%	x	x	40%	3%[12.7 µM]	0%
Cc1ccccc1C1CC(=O)Nc2ccc3ccccc3c21 (stereo unspecified)	0%	x	x	38%	-4%[59 µM]	0%
CCc1ccc(/C=C/C(=O)c2c(C)cc(C)[nH]c2=O)cc1	-3%	8%	2%	42%	56µM*	5%
Cc1cc2n(n1)C(c1ccccc1)CC(c1ccc(Br)cc1)=N2 (stereo unspecified)	23%	-2%	16%	91%	40µM*	24%
COC(=O)N1CCN(/[N+]([O-])=N/Oc2ccc([N+](=O)[O-])cc2[N+](=O)[O-])CC1	-12%	-9%	x	39%	x	x
CN1CCN(CCCNC(=O)Cn2c(-c3cccs3)cc3ccccc32)CC1	-25%	x	x	14%	-12%[59 µM]	-12%
CCc1cc(C(=O)OC)c(NC(=O)CCC(=O)O)s1	-12%	20µM*	-2%	u	14µM*	8%
COc1ccc(C)cc1S(=O)(=O)N1CC(C)OC(C)C1 (stereo unspecified)	-1%	0%	-12%	23%	x	-1%
S=C(Nc1ccccc1)Nc1cccc(Cl)c1Cl	-15%	-21%	-5%	32%	x	-7%
COc1ccc(CN2CCN(Cc3ccc4ccccc4c3)CC2)cc1OC	2.8µM*	u	x	25µM*	-1%[2.33 µM]	16µM*
O=C(O)c1cccc(N/N=C/c2cccs2)c1	-11%[57.1 µM]	0%	-20%	18%	-4%[59 µM]	-35%
Cc1ccc(NC(=O)CNCc2ccccc2)c(Br)c1	-12%	9%	x	37%	51%[59 µM]	5%
O=C(OCC#CCSc1nnc(-c2ccccc2F)o1)c1ccc(F)cc1	70%	x	x	x	x	x
COC(=O)c1ccc(CSC2=NC[C@@H]3[C@@H]4C(=O)N(Cc5ccccc5)C(=O)[C@@H]4[C@](Cc4ccccc4)(C(=O)OC)N23)cc1	79µM*	x	-1%	-4%	x	x
Cc1cc(C)c2oc(-c3cccc(NC(=O)c4cc5ccccc5o4)c3)nc2c1	-12%	x	x	21%	1%[59 µM]	2%
CN(C)c1ccc(NC(=O)c2ccc3nsnc3c2)cc1	-35%	-8%	-3%	-13%	4.5µM*	-11%
SMILES	JMJD2A Tudor inh	Sfp inh	L3MBTL1 block	HP1b chromo inh	G9a block	BAZ2B inh
CC(C)n1cnc2c(N(C)c3ccccc3)nc(N(CCN(C)C)Cc3ccccc3)nc21	45µM*	u	x	u	u	32µM*
O=C1/C(=C/c2cccnc2)SC(=S)N1c1ccccc1	-4%	-18%	-1%	28%	u	8%
Cc1ccc(S(=O)(=O)NN2C(=O)/C(=C/c3ccc(F)cc3)SC2=S)cc1	-19%	6%	-1%	12%	-8%	-27%
COc1ccc(/C=C2\C(=O)NC(=S)N2C(=O)c2ccc(F)cc2)cc1	u	u	u	-2%	u	56µM*
COc1ccc(S(=O)(=O)N2CCC(C(=O)N3CCc4ccccc4C3)CC2)cc1Cl	-19%	-10%	x	23%	1%[59 µM]	-3%
Cc1cc(C)n(CC(=O)NC2C(=O)N3C(C(=O)O)=C(CSc4nnc(C)s4)CSC23)n1 (stereo unspecified)	25µM*	56µM*	x	7%	40µM*	71µM*
CCc1c(C)sc(NC(=O)/C=C/C(=O)O)c1C(N)=O	-21%	-81%	-11%	32%	35µM*	-8%
Cc1ccc(NC(=O)c2nnn(Cc3cccc(C(F)(F)F)c3)c2N)c(C)c1	-7%	x	x	36%	9%[59 µM]	4%
COC(=O)C1=C(C)NC(=O)/C1=C\c1cccs1	-25%	17%	x	4%	-20%	-5%
Cc1ccc(C)c(OCC(=O)NC(Cc2c[nH]c3ccccc23)C(=O)O)c1 (stereo unspecified)	-12%	-5%	-15%	27%	x	u
C[C@@H]1NC(=O)c2cc([N+](=O)[O-])cc(I)c2NCCCC[C@@H](C(N)=O)NC(=O)[C@H](CCC(=O)O)NC1=O	-17%	-11%	-6%	10%	40µM*	-33%
